Article PMC11006913
Where a chain is given by its changes, count along the chain named.

Assays:
Assay in all cases: PBM; 200 nM protein, PBS
Conditions in all cases: dsDNA, one strand shown
VENTX [1] = target: T1, VENTX (Homo sapiens, UniProt O95231 78-163)
T1 sequence: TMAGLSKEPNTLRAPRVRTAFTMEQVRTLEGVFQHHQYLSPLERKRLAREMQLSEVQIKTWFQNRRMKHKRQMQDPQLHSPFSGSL

PAX4 [2] = target: T2, PAX4 (Homo sapiens, UniProt O43316 9-242, R200K)
T2 sequence: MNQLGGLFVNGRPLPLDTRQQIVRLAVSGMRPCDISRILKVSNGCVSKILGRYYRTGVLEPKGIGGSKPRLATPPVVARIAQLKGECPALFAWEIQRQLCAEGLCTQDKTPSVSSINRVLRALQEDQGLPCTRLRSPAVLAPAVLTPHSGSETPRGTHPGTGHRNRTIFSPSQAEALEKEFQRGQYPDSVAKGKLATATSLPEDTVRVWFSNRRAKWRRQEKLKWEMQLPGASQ

VENTX [3] = target: T3, VENTX (Homo sapiens, UniProt O95231 78-163, Y115F)
T3 sequence: T1 sequence with Y38F

PAX4 [4] = target: T4, PAX4 (Homo sapiens, UniProt O43316 9-242)
T4 sequence: T2 sequence with K192R

PAX4 [5] = target: T5, PAX4 (Homo sapiens, UniProt O43316 9-242, R200Q)
T5 sequence: T2 sequence with K192Q

HOXA2 [6] = target: HOXA2 (Homo sapiens, UniProt O43364 129-215, R185K)
HOXA2 (Homo sapiens, UniProt O43364 129-215, R185K), sequence (O43364 129-215 R185K): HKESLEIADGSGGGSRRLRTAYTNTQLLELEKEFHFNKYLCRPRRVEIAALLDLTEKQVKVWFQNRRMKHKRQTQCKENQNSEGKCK

PAX4 [7] = target: T6, PAX4 (Homo sapiens, UniProt O43316 9-242, F177V)
T6 sequence: T2 sequence with F169V, K192R

PAX4 [8] = target: T7, PAX4 (Homo sapiens, UniProt O43316 9-242, F177Y)
T7 sequence: T2 sequence with F169Y, K192R

PAX4 [9] = target: T8, PAX4 (Homo sapiens, UniProt O43316 9-242, R227W)
T8 sequence: T2 sequence with K192R, R219W

HOXA2 [10] = target: HOXA2 (Homo sapiens, UniProt O43364 129-215, Y150S)
HOXA2 (Homo sapiens, UniProt O43364 129-215, Y150S), sequence (O43364 129-215 Y150S): as the sequence (O43364 129-215 R185K) above, with Y22S, K57R counted along it

HOXA2 [11] = target: HOXA2 (Homo sapiens, UniProt O43364 129-215)
HOXA2 (Homo sapiens, UniProt O43364 129-215), sequence (O43364 129-215): as the sequence (O43364 129-215 R185K) above, with K57R counted along it

HOXB9 = HOXB9 (Homo sapiens, UniProt P17482 171-250, T197M)
HOXB9, sequence (P17482 171-250 T197M): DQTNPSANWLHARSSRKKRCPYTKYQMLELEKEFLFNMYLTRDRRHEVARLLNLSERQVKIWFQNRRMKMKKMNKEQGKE

HOXC10 = HOXC10 (Homo sapiens, UniProt Q9NYD6 254-340, K271E)
HOXC10, sequence (Q9NYD6 254-340 K271E): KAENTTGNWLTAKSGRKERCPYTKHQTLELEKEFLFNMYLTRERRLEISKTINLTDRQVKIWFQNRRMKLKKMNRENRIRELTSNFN

Sequence | binding signal (VENTX [1]) | binding signal (PAX4 [2]) | binding signal (VENTX [3]) | binding signal (PAX4 [4]) | binding signal (PAX4 [5]) | binding signal (HOXA2 [6]) | binding signal (PAX4 [7]) | binding signal (PAX4 [8]) | binding signal (PAX4 [9]) | binding signal (HOXA2 [10]) | binding signal (HOXA2 [11]) | binding signal (HOXB9) | binding signal (HOXC10)
CAATTAGC | 13.1 upbm affinity estimate (log intensity, higher = more binding, comparable within an allelic series) | 11.6 upbm affinity estimate (log intensity, higher = more binding, comparable within an allelic series) | 12.3 upbm affinity estimate (log intensity, higher = more binding, comparable within an allelic series) | 12.2 upbm affinity estimate (log intensity, higher = more binding, comparable within an allelic series) | 12 upbm affinity estimate (log intensity, higher = more binding, comparable within an allelic series) | 13.6 upbm affinity estimate (log intensity, higher = more binding, comparable within an allelic series) | 10.3 upbm affinity estimate (log intensity, higher = more binding, comparable within an allelic series) | 10.8 upbm affinity estimate (log intensity, higher = more binding, comparable within an allelic series) | 10.8 upbm affinity estimate (log intensity, higher = more binding, comparable within an allelic series) | 10.7 upbm affinity estimate (log intensity, higher = more binding, comparable within an allelic series) | 12.6 upbm affinity estimate (log intensity, higher = more binding, comparable within an allelic series) | – | –
AATTAATC | 12.3 upbm affinity estimate (log intensity, higher = more binding, comparable within an allelic series) | 11.9 upbm affinity estimate (log intensity, higher = more binding, comparable within an allelic series) | 11.5 upbm affinity estimate (log intensity, higher = more binding, comparable within an allelic series) | 12.4 upbm affinity estimate (log intensity, higher = more binding, comparable within an allelic series) | 12.2 upbm affinity estimate (log intensity, higher = more binding, comparable within an allelic series) | – | 10.7 upbm affinity estimate (log intensity, higher = more binding, comparable within an allelic series) | 11.2 upbm affinity estimate (log intensity, higher = more binding, comparable within an allelic series) | 11 upbm affinity estimate (log intensity, higher = more binding, comparable within an allelic series) | – | – | 10 upbm affinity estimate (log intensity, higher = more binding, comparable within an allelic series) | –
CAATTATC | – | – | – | – | 11.8 upbm affinity estimate (log intensity, higher = more binding, comparable within an allelic series) | 13 upbm affinity estimate (log intensity, higher = more binding, comparable within an allelic series) | – | – | – | 10.9 upbm affinity estimate (log intensity, higher = more binding, comparable within an allelic series) | 12.1 upbm affinity estimate (log intensity, higher = more binding, comparable within an allelic series) | – | –
CTCAATTA | – | – | – | – | – | 13 upbm affinity estimate (log intensity, higher = more binding, comparable within an allelic series) | – | – | – | 10.8 upbm affinity estimate (log intensity, higher = more binding, comparable within an allelic series) | 12.1 upbm affinity estimate (log intensity, higher = more binding, comparable within an allelic series) | – | –
CTAATTAG | 13.5 upbm affinity estimate (log intensity, higher = more binding, comparable within an allelic series) | 12.5 upbm affinity estimate (log intensity, higher = more binding, comparable within an allelic series) | 12.8 upbm affinity estimate (log intensity, higher = more binding, comparable within an allelic series) | 13 upbm affinity estimate (log intensity, higher = more binding, comparable within an allelic series) | 13.1 upbm affinity estimate (log intensity, higher = more binding, comparable within an allelic series) | 14.3 upbm affinity estimate (log intensity, higher = more binding, comparable within an allelic series) | 11.2 upbm affinity estimate (log intensity, higher = more binding, comparable within an allelic series) | 11.8 upbm affinity estimate (log intensity, higher = more binding, comparable within an allelic series) | 11.7 upbm affinity estimate (log intensity, higher = more binding, comparable within an allelic series) | 10.9 upbm affinity estimate (log intensity, higher = more binding, comparable within an allelic series) | 13.4 upbm affinity estimate (log intensity, higher = more binding, comparable within an allelic series) | – | –
TAATTAGA | 13 upbm affinity estimate (log intensity, higher = more binding, comparable within an allelic series) | 12.2 upbm affinity estimate (log intensity, higher = more binding, comparable within an allelic series) | 12.4 upbm affinity estimate (log intensity, higher = more binding, comparable within an allelic series) | 12.8 upbm affinity estimate (log intensity, higher = more binding, comparable within an allelic series) | 12.7 upbm affinity estimate (log intensity, higher = more binding, comparable within an allelic series) | 13.9 upbm affinity estimate (log intensity, higher = more binding, comparable within an allelic series) | 11 upbm affinity estimate (log intensity, higher = more binding, comparable within an allelic series) | 11.5 upbm affinity estimate (log intensity, higher = more binding, comparable within an allelic series) | 11.5 upbm affinity estimate (log intensity, higher = more binding, comparable within an allelic series) | 11 upbm affinity estimate (log intensity, higher = more binding, comparable within an allelic series) | 13.1 upbm affinity estimate (log intensity, higher = more binding, comparable within an allelic series) | 10.1 upbm affinity estimate (log intensity, higher = more binding, comparable within an allelic series) | 11.8 upbm affinity estimate (log intensity, higher = more binding, comparable within an allelic series)
CTAATTGA | 12.8 upbm affinity estimate (log intensity, higher = more binding, comparable within an allelic series) | 11.5 upbm affinity estimate (log intensity, higher = more binding, comparable within an allelic series) | 11.7 upbm affinity estimate (log intensity, higher = more binding, comparable within an allelic series) | 12.2 upbm affinity estimate (log intensity, higher = more binding, comparable within an allelic series) | 11.8 upbm affinity estimate (log intensity, higher = more binding, comparable within an allelic series) | 13.4 upbm affinity estimate (log intensity, higher = more binding, comparable within an allelic series) | 10.4 upbm affinity estimate (log intensity, higher = more binding, comparable within an allelic series) | 10.8 upbm affinity estimate (log intensity, higher = more binding, comparable within an allelic series) | 10.7 upbm affinity estimate (log intensity, higher = more binding, comparable within an allelic series) | 10.6 upbm affinity estimate (log intensity, higher = more binding, comparable within an allelic series) | 12.6 upbm affinity estimate (log intensity, higher = more binding, comparable within an allelic series) | – | –
CCTAATTA | 13 upbm affinity estimate (log intensity, higher = more binding, comparable within an allelic series) | 12.1 upbm affinity estimate (log intensity, higher = more binding, comparable within an allelic series) | 12.4 upbm affinity estimate (log intensity, higher = more binding, comparable within an allelic series) | 12.6 upbm affinity estimate (log intensity, higher = more binding, comparable within an allelic series) | 12.5 upbm affinity estimate (log intensity, higher = more binding, comparable within an allelic series) | 13.8 upbm affinity estimate (log intensity, higher = more binding, comparable within an allelic series) | 10.8 upbm affinity estimate (log intensity, higher = more binding, comparable within an allelic series) | 11.3 upbm affinity estimate (log intensity, higher = more binding, comparable within an allelic series) | 11.2 upbm affinity estimate (log intensity, higher = more binding, comparable within an allelic series) | 10.8 upbm affinity estimate (log intensity, higher = more binding, comparable within an allelic series) | 13.2 upbm affinity estimate (log intensity, higher = more binding, comparable within an allelic series) | – | 11.8 upbm affinity estimate (log intensity, higher = more binding, comparable within an allelic series)
TAATTGCA | – | – | 11.6 upbm affinity estimate (log intensity, higher = more binding, comparable within an allelic series) | – | – | 13.4 upbm affinity estimate (log intensity, higher = more binding, comparable within an allelic series) | – | – | – | 11 upbm affinity estimate (log intensity, higher = more binding, comparable within an allelic series) | 12.3 upbm affinity estimate (log intensity, higher = more binding, comparable within an allelic series) | 10.2 upbm affinity estimate (log intensity, higher = more binding, comparable within an allelic series) | 11.8 upbm affinity estimate (log intensity, higher = more binding, comparable within an allelic series)
CCCCGGCG | – | – | – | – | – | – | – | – | – | – | – | – | 10 upbm affinity estimate (log intensity, higher = more binding, comparable within an allelic series)
